Results published in PubChem BioAssay (Tox21).
“And” between values parts separate entries of the source, which are not always exact repeats. Equal values may be shown once. Results filed as inconclusive are left out. The source made the active and inactive calls. Unless noted, calls follow the shape of the dose curve; as a rule, active = well fitted curve in the direction sought with a large enough effect in the repeat runs; inconclusive = weak or mixed curves; inactive = no such curve, though single readings can be large; an effect the other way counts as inactive or inconclusive.

What was measured:
[1] = qHTS assay to identify small molecule antagonists of the estrogen related receptor (ERR) signaling pathway from Tox21 library - cell viability counter screen (AID 1224834); also: nearly all actives have a fitted effect of over 30% in size
Method in brief: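 In this quantitative HTS format, ERR cells receive compounds in DMSO and are incubated for 17.5 h at 37 C. Live-cell protease activity is then detected with CellTiter-Fluor.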

[2] = target: Luciferin 4-monooxygenase (Photinus pyralis) (UniProt P08659); test: qHTS assay to identify small molecule inhibitors of firefly luciferase (AID 1224835); also: nearly all actives have a fitted effect of over 25% in size
Chain of Luciferin 4-monooxygenase (Photinus pyralis) (P08659 whole entry, looked up): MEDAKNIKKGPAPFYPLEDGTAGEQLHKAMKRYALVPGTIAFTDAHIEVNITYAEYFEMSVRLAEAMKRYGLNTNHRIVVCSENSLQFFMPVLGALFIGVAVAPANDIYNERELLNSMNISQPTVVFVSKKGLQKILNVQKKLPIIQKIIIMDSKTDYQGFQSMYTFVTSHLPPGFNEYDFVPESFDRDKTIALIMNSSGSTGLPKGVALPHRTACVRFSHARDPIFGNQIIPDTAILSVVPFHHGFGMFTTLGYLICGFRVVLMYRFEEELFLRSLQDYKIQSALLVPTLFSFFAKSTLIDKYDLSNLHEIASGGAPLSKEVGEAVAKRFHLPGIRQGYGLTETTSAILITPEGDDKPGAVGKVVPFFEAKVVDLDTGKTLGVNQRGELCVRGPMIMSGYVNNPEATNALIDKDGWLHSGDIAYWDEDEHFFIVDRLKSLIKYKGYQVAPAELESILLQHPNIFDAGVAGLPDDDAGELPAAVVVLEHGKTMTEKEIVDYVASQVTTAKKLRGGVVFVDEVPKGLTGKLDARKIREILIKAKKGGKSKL
Method in brief: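 Quantitative HTS format; KM concentrations of both substrates. Purified P. pyralis FLuc activity quantified from luminescence images.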

[3] = qHTS assay to identify small molecule agonists of the constitutive androstane receptor (CAR) signaling pathway - cell viability counter screen (AID 1224836); also: nearly all actives have a fitted effect of over 45% in size
Method in brief: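 Fluorescence from CellTiter-Fluor indicates live cells after 23 h exposure. The human hepatoma line expresses hCAR and a CYP2B6-2.2kb reporter. Incubation medium contains 0.75 uM PK11195 (final).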

[4] = qHTS assay to identify small molecule antagonists of the constitutive androstane receptor (CAR) signaling pathway - cell viability counter screen (AID 1224837); also: nearly all actives have a fitted effect of over 45% in size
Method in brief: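 In quantitative HTS format, compounds at 15 concentrations were applied to HepG2 cells double-transfected with hCAR and CYP2B6-2.2kb under 50 nM CITCO stimulation; live-cell protease activity was read after 23 hr via CellTiter-Fluor.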

[5] = qHTS assay to identify small molecule antagonists of the estrogen related receptor signaling pathway with the pleiotropic PPARgamma coactivator (PGC) from Tox21 10K library - cell viability counter screen (AID 1224840; active = well fitted cell-killing curve with a large enough effect in the repeat runs, not every such curve was filed as active; also: nearly all actives have a fitted effect of over 40% in size)
Method in brief: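 Viability counter screen, PGC/ERR cells: 17.5 h compound exposure at 37 C, CellTiter-Fluor fluorescence endpoint.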

[6] = target: Thyrotropin receptor (Homo sapiens) (UniProt P16473); test: qHTS assay to identify small molecule agonists of the thyroid stimulating hormone receptor (TSHR) signaling pathway (AID 1224843; calls by dose curve; also: nearly all actives have a fitted effect of over 45% in size)
Chain of Thyrotropin receptor (Homo sapiens) (P16473 whole entry, looked up): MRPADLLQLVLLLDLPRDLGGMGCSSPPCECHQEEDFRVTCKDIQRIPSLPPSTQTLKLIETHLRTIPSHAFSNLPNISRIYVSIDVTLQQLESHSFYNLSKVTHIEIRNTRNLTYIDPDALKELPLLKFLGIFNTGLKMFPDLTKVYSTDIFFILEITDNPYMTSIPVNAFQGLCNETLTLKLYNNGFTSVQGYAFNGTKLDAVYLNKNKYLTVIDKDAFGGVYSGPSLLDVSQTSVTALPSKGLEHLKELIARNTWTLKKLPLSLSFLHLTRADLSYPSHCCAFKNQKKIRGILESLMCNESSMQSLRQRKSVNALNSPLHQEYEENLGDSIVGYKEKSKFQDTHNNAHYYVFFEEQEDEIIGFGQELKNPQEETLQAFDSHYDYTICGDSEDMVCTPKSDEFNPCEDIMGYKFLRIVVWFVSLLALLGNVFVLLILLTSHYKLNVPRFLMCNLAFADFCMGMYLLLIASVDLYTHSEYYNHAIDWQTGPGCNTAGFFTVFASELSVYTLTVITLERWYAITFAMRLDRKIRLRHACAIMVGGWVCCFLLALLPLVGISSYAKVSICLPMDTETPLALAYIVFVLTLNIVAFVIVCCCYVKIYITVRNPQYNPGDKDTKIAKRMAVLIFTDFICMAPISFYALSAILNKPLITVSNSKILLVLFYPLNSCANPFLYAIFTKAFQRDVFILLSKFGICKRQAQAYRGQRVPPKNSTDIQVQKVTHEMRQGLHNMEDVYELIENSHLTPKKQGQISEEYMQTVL
Method in brief: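 Compounds are titrated over 15 concentrations, in triplicate, onto TSHR-HEK293 cells seeded at 800/well. Plates sit 30 min at room temperature before cAMP-d2 and anti-cAMP cryptate are added; signal is read after a further hour.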

[7] = qHTS assay to identify small molecule agonists of the hypoxia (HIF-1) signaling pathway - cell viability counter screen (AID 1224844; calls by dose curve; also: nearly all actives have a fitted effect of over 50% in size)
Method in brief: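 Same wells as the HIF-1 reporter screen; ME-180 cells carrying HRE-bla, 17 hr treatment at 37C; CellTiter-Glo luminescence read after 30 min at room temperature.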

[8] = qHTS assay to identify small molecule agonists of H2AX (AID 1224845; active = well fitted activation curve with a large enough effect in the signal ratio in the repeat runs, not every such curve was filed as active; the % refers to the signal ratio)
Method in brief: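 Wild-type CHO-K1 cells plated overnight, then exposed 3 hr at 37C to compounds at 15 concentrations (0.76% DMSO). Lysed, then HTRF anti-pH2AX(S139)-cryptate/anti-H2AX-d2 detection after 24 hr at room temperature; emissions 665 and 620 nm.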

[9] = qHTS assay to identify small molecule agonists of the hypoxia (HIF-1) signaling pathway (AID 1224846; active = well fitted activation curve with a large enough effect in the signal ratio in the repeat runs, not every such curve was filed as active; the % refers to the signal ratio)
Method in brief: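 In ME-180 cells bearing an HRE-bla construct, 17 h treatment with DMSO-dissolved compounds at 37C was followed by CCF4-AM loading to quantify reporter induction.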

[10] = qHTS assay to identify small molecule agonists of H2AX - cell viability counter screen (AID 1224847; calls by dose curve; also: top concentration of the series differs between compounds; nearly all actives have a fitted effect of over 30% in size)
Method in brief: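 Viability of CHO-K1 (wild type) cells after 3 hr compound exposure was measured by CellTiter-Glo luminescence.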

[11] = qHTS RealTime-Glo MT Cell Viability Assay in HepG2 cells - 24 hour (AID 1224867); also: nearly all actives have a fitted effect of over 50% in size
Method in brief: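 Tox21 10K library screened in qHTS format on HepG2 cells carrying RealTime-Glo reagents. Compounds were added after a 5 h preincubation, and the luminescent signal from continuous culture was measured repeatedly during 40 h treatment.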

[12] = qHTS RealTime-Glo MT Cell Viability Assay in HEK293 cells - 32 hour (AID 1224868); also: top concentration of the series differs between compounds; nearly all actives have a fitted effect of over 50% in size
Method in brief: (§1)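 Luminescence generated by NanoLuc from substrate produced by living HEK293 cells served as the viability signal. Each value reflects the reading at its stated time point during continuous 40 h compound exposure at 37 C.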

[13] = A CellTox Green Cytotoxicity Assay to monitor cytotoxicity in HEK293 cells - 0 hour (AID 1224869); also: nearly all actives have a fitted effect of over 50% in size
Method in brief: (§2)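 Homogeneous no-lysis format: HEK293 cell suspension mixed with CellTox Green reagent, seeded, incubated 5 h at 37 C/5% CO2, then dosed by pintool with compound in DMSO.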

[14] = qHTS RealTime-Glo MT Cell Viability Assay in HepG2 cells - 40 hour (AID 1224870); also: nearly all actives have a fitted effect of over 50% in size
Method in brief: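 HepG2 cells mixed with RealTime-Glo MT reagents (NanoLuc plus cell-permeant prosubstrate) were seeded at 600 cells/well, incubated 5 h at 37 C/5% CO2, then pinned with compounds in DMSO; nonlytic luminescence tracked viability during 40 h treatment.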

[15] = A CellTox Green Cytotoxicity Assay to monitor cytotoxicity in HEK293 cells - 40 hour (AID 1224871); also: nearly all actives have a fitted effect of over 45% in size
Method in brief: as §2

[16] = qHTS RealTime-Glo MT Cell Viability Assay in HEK293 cells - 16 hour (AID 1224872)
Method in brief: as §1

[17] = target: Nuclear receptor subfamily 1 group I member 3 (Homo sapiens) (UniProt Q14994); test: qHTS assay to identify small molecule antagonists of the constitutive androstane receptor (CAR) signaling pathway (AID 1224838); also: nearly all actives have a fitted effect of over 40% in size
Chain of Nuclear receptor subfamily 1 group I member 3 (Homo sapiens) (Q14994 whole entry, looked up): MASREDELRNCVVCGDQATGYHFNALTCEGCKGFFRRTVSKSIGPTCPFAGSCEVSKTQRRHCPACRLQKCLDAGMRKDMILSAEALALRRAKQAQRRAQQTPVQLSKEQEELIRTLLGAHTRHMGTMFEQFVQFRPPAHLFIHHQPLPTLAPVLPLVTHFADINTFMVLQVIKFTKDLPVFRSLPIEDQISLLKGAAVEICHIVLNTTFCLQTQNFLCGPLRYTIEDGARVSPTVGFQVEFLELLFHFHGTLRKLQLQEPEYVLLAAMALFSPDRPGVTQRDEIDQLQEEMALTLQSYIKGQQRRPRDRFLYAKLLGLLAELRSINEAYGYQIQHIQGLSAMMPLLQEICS
Method in brief: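 CITCO-stimulated (50 nM final) HepG2 cells stably transfected with hCAR and CYP2B6-2.2kb luciferase were exposed to compounds at 15 concentrations for 24 h at 37 C/5% CO2. A luciferase reagent was added and luminescence recorded after 30 min.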

[18] = target: Nuclear receptor subfamily 1 group I member 3 (Homo sapiens) (UniProt Q14994); test: qHTS assay to identify small molecule agonists of the constitutive androstane receptor (CAR) signaling pathway (AID 1224839);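 also: HepG2 cells stably carrying human CAR and a CYP2B6 luciferase reporter; nearly all actives have a fitted effect of over 15% in size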
Method in brief: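 Stable hCAR/CYP2B6-2.2kb HepG2 line in DMEM with 10% FBS; compounds (15 concentrations) and 0.75 uM PK11195 final, 24 h at 37 C/5% CO2, then ONE-Glo luminescence after 30 min.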

[19] = qHTS assay to identify small molecule antagonists of the estrogen related receptor signaling pathway with the pleiotropic PPARgamma coactivator (PGC) from Tox21 10K library (AID 1224841; call rule not given here)
Method in brief: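 In the PGC/ERR line, DMSO solutions of test chemicals are pin-delivered to 2,000 cells/well six hours after dispensing. Following eighteen hours' incubation, One-Glo reagent is added and luminescence recorded.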

[20] = qHTS assay to identify small molecule agonists of the estrogen related receptor (ERR) signaling pathway from Tox21 library (AID 1224849; calls by dose curve; also: nearly all actives have a fitted effect of over 15% in size); conditions: ERR reporter cell line, ONE-Glo luciferase, 18 h
Method in brief: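 Reporter cells (ERR, NTP source) treated with Tox21 10K compounds 18 h, 37 C. Readout: ONE-Glo luminescence, 30 min RT.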
% is scaled to controls: 0 for no effect and ±100 for the full control effect.

OCCc1ccccc1
inactive: Potency [1] | Potency [2] | Potency [3] | Potency [4] | Potency [5] | outcome [6] | Potency [7] | outcome [8] | outcome [9] | outcome [10] | Potency [11] | Potency [12] | outcome [13] | Potency [14] | Potency [15] | Potency [16]

O=C(c1ccccc1)C(O)c1ccccc1 (stereo not drawn)
inactive: Potency [1] | Potency [2] | Potency [3] | Potency [4] | Potency [17] | Potency [5] | outcome [6] | Potency [7] | outcome [8] | outcome [9] | outcome [10] | Potency [11] | Potency [12] | outcome [13] | Potency [14] | Potency [15] | Potency [16]

O=C1NC(=O)c2ccccc21
inactive: Potency [1] | Potency [2] | Potency [3] | Potency [4] | Potency [17] | Potency [18] | Potency [5] | outcome [6] | Potency [7] | outcome [8] | outcome [9] | outcome [10] | Potency [11] | Potency [12] | outcome [13] | Potency [14] | Potency [15] | Potency [16]

Cc1noc(NS(=O)(=O)c2ccc(N)cc2)c1C
inactive: Potency [1] | Potency [2] | Potency [3] | Potency [4] | Potency [17] | Potency [18] | Potency [5] | outcome [6] | Potency [7] | outcome [8] | outcome [9] | outcome [10] | Potency [11] | Potency [12] | outcome [13] | Potency [14] | Potency [15] | Potency [16]

CCCC(CCC)C(=O)O
inactive: Potency [1] | Potency [2] | Potency [3] | Potency [4] | Potency [5] | outcome [6] | Potency [7] | outcome [8] | outcome [9] | outcome [10] | Potency [11] | Potency [12] | outcome [13] | Potency [14] | Potency [15] | Potency [16]

O=C(O)C(=O)O
inactive: Potency [1] | Potency [2] | Potency [3] | Potency [4] | Potency [5] | outcome [6] | Potency [7] | outcome [8] | outcome [9] | outcome [10] | Potency [11] | Potency [12] | outcome [13] | Potency [14] | Potency [15] | Potency [16]

O=S(=O)(O)NC1CCCCC1
inactive: Potency [1] | Potency [3] | Potency [4] | Potency [17] | Potency [18] | Potency [5] | outcome [6] | Potency [7] | outcome [8] | outcome [9] | outcome [10] | Potency [11] | Potency [12] | outcome [13] | Potency [14] | Potency [15] | Potency [16]

O=C(O)CCC(=O)O
inactive: Potency [2] | Potency [3] | Potency [4] | Potency [17] | Potency [18] | Potency [5] | Potency [19] | outcome [6] | Potency [7] | outcome [8] | outcome [9] | outcome [10] | activity change, positive = activation ([20]; at 42.5 µM (top of the series)) 5.73% | activity change, positive = activation ([20]; at 92.4 µM (top of the series)) 5.97% and 1.48% | Potency [11] | Potency [12] | outcome [13] | Potency [14] | Potency [15] | Potency [16]
